# Experimental data from PubChem BioAssay (NCI).
# This is part of a sample that, as a whole, favours compounds with a hit. Of some 83,000 tested, about 20% had one in any assay.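 A percent growth of 40 corresponds to 60% growth inhibition; 0 means no net growth; -100 means all cells died. Active threshold: below 10.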 Values without a mark were called inactive. The source made the active and inactive calls.
# What was measured:
# Assay in all cases: NCI-60 one-dose screen, 48 h (100 = growth as untreated, 0 = no growth, -100 = all killed)
# Details in all cases: 10 µM unless noted
# [1] = system: UO-31 renal
# [2] = system: TK-10 renal
# [3] = system: ACHN renal
# [4] = system: CAKI-1 renal
# [5] = system: A498 renal
# [6] = system: CCRF-CEM leukemia
# [7] = system: MOLT-4 leukemia
# [8] = system: SN12C renal
SMILES,growth [1],growth [2],growth [3],growth [4],growth [5],growth [6],growth [7],growth [8]
CC1=NOCC(=O)N1,96.5%,103%,102%,96.3%,111%,90.3%,102%,–
COc1ccc2cc(-c3nc(C)c(C(C)=O)c(-c4ccc(C)cc4)n3)ccc2c1,72.9%,93.9%,98.7%,79.5%,–,89.7%,106%,95.5%
CCCOC(=O)C1c2cc3c(cc2CC(C)C1C(=O)OCCC)OCO3 (stereo unspecified),65.7%,94.2%,101%,–,99.8%,–,90.9%,104%
COc1ccc(/C(=C\c2cc(OC)c(OC)c(OC)c2)C(=O)N2CCCNCC2)cc1,85.9%,101%,109%,–,99.1%,99.9%,94.7%,106%
COc1cc(C2CC(c3ccc(Cl)cc3)=NN2C=O)ccc1OS(=O)(=O)c1ccc(C)cc1 (stereo unspecified),85.2%,110%,90.9%,81.4%,–,76.3%,91.5%,97.1%
c1ccc2c(Cc3csc4ccccc34)csc2c1,–,106%,93.1%,81.2%,107%,94.2%,87%,97.1%
O=C(Nc1ccc(Oc2ccc(NC(=O)Nc3ccccc3Cl)cc2)cc1)Nc1ccccc1Cl,20.1%,75.1%,67.4%,–,–,42.4%,–,44.1%
Cc1cc(C)c2c(n1)sc1c(Nc3ccc(O)cc3)ncnc12,–,59.1%,16%,15.8%,18.6%,16.6%,14.3%,21.5%
CC1(C)C(N(O)C(=O)Nc2ccc(Cl)cc2)N(c2ccc(Cl)cc2)C(=O)N1CC(=O)N/N=C/C=C/c1ccc([N+](=O)[O-])o1 (stereo unspecified),12.8%,4.58% (active),9.18% (active),68%,–,–,-21.5% (active),–
CCOC(=O)C(=CNc1ccccc1Cl)C(=O)OCC,–,99.3%,79.2%,–,5.74% (active),85.8%,–,101%
[O-]/[N+](=C\c1ccccc1)CC1(O)CCCCC1,96.3%,103%,99.2%,104%,82.9%,101%,106%,–
O=[N+]([O-])c1cc(F)c2cccnc2c1O,73.6%,152%,89.4%,–,–,120%,–,–
O=C(CI)NCCNc1cccc2c(S(=O)(=O)O)cccc12,93.4%,111%,107%,109%,–,100%,98.3%,94.7%
O=Cc1ccc2nc(C(Cl)(Cl)Cl)ccc2c1,81.8%,101%,101%,99.7%,–,91.9%,98.4%,104%
c1ccc2c(c1)cnc1ccccc12,95.2%,116%,100%,–,-7.57% (active),97.8%,–,95.5%
COc1ccc2[nH]cc(C(c3ccc(Cl)cc3)N3CCCC3)c2c1 (stereo unspecified),59%,87.6%,93.1%,89.4%,–,70.2%,75.1%,109%
NC(N)=N/N=C/c1ccccc1,88.3%,93.5%,106%,86.9%,97.7%,84.8%,–,–
CCc1ccc(Nc2cc(C)c3ccc(O)cc3n2)cc1,–,74.1%,73.8%,53%,93.7%,68.9%,62.9%,77%
COc1ccc(C2CC(c3cccc(Nc4ccnc5cc(Cl)ccc45)c3)=NN2c2ccc(Cl)cc2)cc1 (stereo unspecified),–,93.6%,50.5%,1.94% (active),49.7%,53.5%,–,–
CCCCn1c(C)nc2ccc(Nc3nc(Cl)nc4nc[nH]c34)cc21,57.8%,67.3%,79%,60.5%,–,53%,37.9%,74.6%
